# In PubChem BioAssay (NCATS):
# This is one part of the list. Records with an inconclusive call do not appear. Active and inactive are the calls of the source. Calls come from the whole dose curve; as a rule, active = well fitted inhibition curve with a large enough effect; inconclusive = small, poorly fitted or top-dose-only effect; inactive = no such curve, though single readings can be large or run the other way.
# Molecular target: ATPase family AAA domain-containing protein 5 (Homo sapiens) (UniProt Q96QE3)
# Assay: qHTS screen for small molecules that inhibit ELG1-dependent DNA repair in human embryonic kidney (HEK293T) cells expressing luciferase-tagged ELG1: Hit Confirmation using MMS Stimulated ELG1 (AID 624249); note: nearly all actives have a fitted effect of over 60% in size
# Conditions: HEK293T luciferase-tagged ELG1 level; series mostly up to 46.1 µM
# Description: Cancer cells divide rapidly compared to normal cells in the body. During cell division, cancer cells need to duplicate their genome by DNA replication. The failure of genome duplication leads to cancer cells' death. Therefore, inhibitors of DNA replication could specifically kill cancer cells. Based on this concept, many chemotherapeutic agents were developed and have been used to treat cancer patients. However, there are a limited number of agents available in the clinical setting, and some of those that do exist have low efficacy and severe side effects. Therefore, if we can find the compounds that effectively block DNA replication either by directly damaging DNA or by inhibiting other cellular mechanisms, the options for cancer treatment will be broadened. With this in mind, we developed a quantitative high-throughput ELG1-luciferase reporter gene assay. Small molecules that specifically block ELG1 function in response to DNA damage can be identified by monitoring the suppression of luciferase activity. Since ELG1 defines a pathway for repairing DNA damage, agents blocking ELG1 function can be used to sensitize cancer cells to chemotherapeutic agents whose mechanism of action involves the induction of DNA damage.
# NIH Molecular Libraries Probe Production Network [MLPCN]
# NIH Chemical Genomics Center [NCGC]
# Assay Provider: Kyungjae Myung, NHGRI, NIH
# ELG1-luc HEK293T cells will be seeded in 1536-well plates at a density of 2,000 cells/well. Approximately 5 hours after plating, compounds will be added to the plate by pin tool transfer and MMS will be added by FRD dispenser (final concentration of MMS = 10 µM). 16 hours following the addition of the compounds, luciferase activity will be measured using Amplight reagent.
# Potency is the fitted concentration of half-maximal effect.
# ATPase family AAA domain-containing protein 5 (Homo sapiens), sequence (Q96QE3 whole entry, looked up, the tested form may be a part): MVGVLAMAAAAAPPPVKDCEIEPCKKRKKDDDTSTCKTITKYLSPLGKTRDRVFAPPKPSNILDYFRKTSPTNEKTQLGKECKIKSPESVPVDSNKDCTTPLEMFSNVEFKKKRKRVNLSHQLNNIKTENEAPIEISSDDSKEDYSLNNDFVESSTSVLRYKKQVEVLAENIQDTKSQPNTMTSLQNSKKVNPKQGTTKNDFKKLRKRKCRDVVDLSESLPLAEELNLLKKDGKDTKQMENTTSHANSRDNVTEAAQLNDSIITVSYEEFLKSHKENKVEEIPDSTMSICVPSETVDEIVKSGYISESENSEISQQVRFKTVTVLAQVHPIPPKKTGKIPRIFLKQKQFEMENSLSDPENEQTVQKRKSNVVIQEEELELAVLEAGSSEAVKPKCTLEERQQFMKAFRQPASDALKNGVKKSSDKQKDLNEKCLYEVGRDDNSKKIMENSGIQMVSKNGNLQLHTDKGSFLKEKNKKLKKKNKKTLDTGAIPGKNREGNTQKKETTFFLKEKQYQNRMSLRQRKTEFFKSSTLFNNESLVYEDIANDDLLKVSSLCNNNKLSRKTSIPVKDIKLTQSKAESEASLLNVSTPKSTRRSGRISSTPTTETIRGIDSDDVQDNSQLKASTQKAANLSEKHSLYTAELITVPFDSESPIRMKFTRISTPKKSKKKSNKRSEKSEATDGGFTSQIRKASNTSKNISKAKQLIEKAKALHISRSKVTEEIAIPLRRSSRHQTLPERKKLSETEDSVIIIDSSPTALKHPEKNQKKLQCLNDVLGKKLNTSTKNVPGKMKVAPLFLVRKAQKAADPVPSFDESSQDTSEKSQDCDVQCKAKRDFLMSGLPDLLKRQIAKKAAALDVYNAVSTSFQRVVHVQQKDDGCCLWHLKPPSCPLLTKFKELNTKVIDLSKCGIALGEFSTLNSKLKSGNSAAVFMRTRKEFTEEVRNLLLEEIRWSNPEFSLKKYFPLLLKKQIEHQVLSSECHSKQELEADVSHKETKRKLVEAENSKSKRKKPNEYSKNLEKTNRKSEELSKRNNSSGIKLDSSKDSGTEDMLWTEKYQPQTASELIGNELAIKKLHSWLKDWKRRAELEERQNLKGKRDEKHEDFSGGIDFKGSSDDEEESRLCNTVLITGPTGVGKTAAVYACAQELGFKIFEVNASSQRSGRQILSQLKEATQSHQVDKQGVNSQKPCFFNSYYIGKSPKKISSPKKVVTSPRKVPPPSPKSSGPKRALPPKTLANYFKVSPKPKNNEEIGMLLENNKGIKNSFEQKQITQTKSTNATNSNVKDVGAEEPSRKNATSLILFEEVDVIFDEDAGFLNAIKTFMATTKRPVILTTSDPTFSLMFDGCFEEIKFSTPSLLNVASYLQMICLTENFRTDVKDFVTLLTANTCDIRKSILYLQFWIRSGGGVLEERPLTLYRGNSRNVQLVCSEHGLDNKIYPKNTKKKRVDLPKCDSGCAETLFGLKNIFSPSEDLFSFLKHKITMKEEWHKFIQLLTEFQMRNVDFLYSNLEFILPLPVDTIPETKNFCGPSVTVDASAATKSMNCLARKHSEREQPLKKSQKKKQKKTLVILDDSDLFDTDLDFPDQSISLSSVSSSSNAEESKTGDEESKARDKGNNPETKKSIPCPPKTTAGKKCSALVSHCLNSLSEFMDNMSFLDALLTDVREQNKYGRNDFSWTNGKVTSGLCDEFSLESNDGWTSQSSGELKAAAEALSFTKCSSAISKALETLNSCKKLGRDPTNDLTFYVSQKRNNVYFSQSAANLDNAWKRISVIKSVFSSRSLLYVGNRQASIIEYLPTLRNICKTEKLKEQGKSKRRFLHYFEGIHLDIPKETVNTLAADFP
row,Compound,Potency
1,CC(=O)c1c(C)n(-c2ccc(C)cc2)c2ccc(O)cc12,inactive
2,COc1ccc(NC(=O)C2CCC(CNc3c(N4CCCCC4)c(=O)c3=O)CC2)c(OC)c1 (centres undefined),inactive
3,COc1ccccc1C(=O)Nc1ccc(C)c(S(=O)(=O)N2CCCCC2)c1,14.1 µM (active)
4,OCCCNc1nccc(-c2cc(Nc3cccc(Cl)c3)ncn2)n1,0.629 µM (active)
5,CCc1ccc(N(CC)c2ncnc3nc[nH]c23)cc1,17.7 µM (active)
6,COc1ccc(CNc2ncnc3ccccc23)cc1,1.58 µM (active)
7,Cc1ccc(C)c(S(=O)(=O)N2CCN(c3ncnc4sccc34)CC2)c1,2.81 µM (active)
8,O=C(C1CCCN(S(=O)(=O)c2ccccc2)C1)N1CCN(c2ccc(F)cc2)CC1 (centres undefined),4.45 µM (active)
9,COc1ccc(CSc2nc(N3CCOCC3)c3c(c2C#N)CC(C)(C)OC3)cc1,inactive
10,COc1ccc(-c2nn(-c3ccccc3)cc2/C=C\C(=O)N2CCOCC2)cc1[N+](=O)[O-],inactive
11,COc1ccc(NS(=O)(=O)c2ccc(Oc3c(C#N)cccc3C#N)cc2)cc1,3.15 µM (active)
12,NC(=O)c1sc2nc3c(c(-c4ccccc4)c2c1N)CCC3,7.05 µM (active)
13,COc1ccc(S(=O)(=O)Nc2ccc3oc(C)c(C(C)=O)c3c2)cc1,3.97 µM (active)
14,Cc1cc2oc(=O)cc(CN3CCN(S(=O)(=O)c4cccs4)CC3)c2cc1C(C)C,8.88 µM (active)
15,CN(CC1CCCO1)S(=O)(=O)c1ccc(C(=O)Nc2ccc(F)cc2)cc1 (centres undefined),22.3 µM (active)
16,Nc1nnc(SCC(=O)Nc2ccc3nc(SCC(=O)Nc4ccccc4)sc3c2)s1,4.99 µM (active)
17,CS(=O)(=O)c1ccc2nc(NC(=O)C3CCCCC3)sc2c1,inactive
18,Clc1ccc2nc(-c3ccccc3)nc(C(Cl)Cl)c2c1,2.23 µM (active)
19,CC(C)(CNC(=O)c1ccc(Cl)c(S(=O)(=O)N2CCc3ccccc3C2)c1)N1CCOCC1,1.58 µM (active)
